# Reference: the supplement of paper PMC11219838
# Values without a mark were called inactive.
# Assays:
# Settings in all cases: 60 µM; 5 days; temperature: 20 °C
# [1] = tested on: Meloidogyne hapla J2; assay: proportion of mobile M. hapla J2 relative to DMSO control (fraction of DMSO control); higher = more viable, less nematicidal, active = 0.7 or less
# Outline: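 Compound was pinned to 60 µM final (0.6% v/v DMSO) into 96-well wells, each holding about 25 M. hapla J2 in distilled water. Plates were sealed and shaken for 5 days at 20 °C and 200 rpm, then given 2 µL 1 M NaOH per well. Microscopic mobility scores were normalised to the mean of the plate's own DMSO wells, eight per plate, with two biological replicates averaged.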
# [2] = tested on: Caenorhabditis elegans dauer (daf-2(e1370)); assay: proportion of mobile C. elegans dauer larvae relative to DMSO control (fraction of DMSO control); higher = more viable, less nematicidal, active = 0.63 or less; extreme values may be limits of the assay
# Outline: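 Synchronized C. elegans larvae were kept for 48 h at 25 °C on MYOB plates seeded with E. coli OP50 to induce dauer formation, and roughly 20 dauers were transferred into each well of a 96-well plate containing liquid NGM. Compound was pinned in to a final concentration of 60 µM with 0.6% v/v DMSO, and the sealed plates were shaken at 200 rpm for 5 days at 20 °C. The fraction of mobile worms was scored under a dissection microscope against DMSO-only wells and averaged across two biological replicates.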
# [3] = tested on: Ditylenchus dipsaci; assay: proportion of mobile D. dipsaci (mixed stage) relative to DMSO control (fraction of DMSO control); higher = more viable, less nematicidal, active = 0.86 or less; extreme values may be limits of the assay
# Outline: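 Mobility values are relative to DMSO controls and are averages of two biological replicates. For each well of a 96-well plate, about 20 D. dipsaci worms, grown on pea plants in Gamborg B-5 agar and funnel-extracted into water, were dispensed in distilled water. Plates received pinned compound at 60 µM final with 0.6% v/v DMSO and were sealed and shaken at 200 rpm for 5 days at 20 °C before 2 µL 1 M NaOH was added and mobile worms were scored by microscope.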
SMILES,proportion of mobile M. hapla J2 [1],proportion of mobile C. elegans dauer larvae [2],proportion of mobile D. dipsaci [3]
COc1cccc(-c2nnc(SCc3ccccc3C)o2)c1,1.01,1,1
CC(Sc1nnc(-c2ccc(C(C)(C)C)cc2)o1)C(=O)Nc1nccs1 (centres undefined),0.845,1,1
Cc1cc(OCc2nc(-c3ccccc3)no2)ccc1Cl,0.844,1,1
COc1ccc(-c2nnc(SCC(=O)Nc3ccc(Cl)c(Br)c3)o2)cc1,0.933,1,1
COc1ccc(-c2noc(COc3ccc(F)cc3)n2)cc1,0.891,1,1
COc1cccc(-c2noc(COc3ccc(C(C)C)cc3)n2)c1,0.968,1,1
Clc1ccc(-c2noc(-c3ccncc3)n2)cc1,0.784,1,1
Fc1cccc(Cl)c1CSc1nnc(-c2ccccc2)o1,1,0.977,1
Cc1cc(OCc2nc(-c3ccc(NC(=O)c4ccc5c(c4)OCO5)cc3)no2)ccc1Cl,0.843,1,1
COc1cccc(OCc2nc(-c3cccc(C)c3)no2)c1,0.866,1,1
Fc1ccc(-c2nc(-c3ccc(Br)cc3)no2)cc1,0.848,1,1
CC(C)Oc1cccc(-c2nc(-c3ccccn3)no2)c1,1.01,0.667,1
COc1ccc(C(=O)CSc2nnc(-c3cccc4ccccc34)o2)cc1,0.929,1,1
CCOc1ccccc1-c1nnc(SCC(=O)N2CCC(C)CC2)o1,0.856,1,1
CC(=O)Nc1c(C)ccc(CNC(=O)CSc2nnc(-c3ccc(C(C)(C)C)cc3)o2)c1C,0.88,1,1
O=C(CSc1nnc(-c2ccco2)o1)c1ccccc1,0.974,1,1
CCOc1cc(-c2noc(-c3ccncc3)n2)ccc1OC,0.745,1,1
COc1ccc(-c2noc(-c3cccc(Br)c3)n2)cc1,0.987,1,1
Clc1ccccc1-c1noc(-c2ccncc2)n1,0.953,1,1
COc1cccc(-c2noc(COc3ccc(Br)cc3)n2)c1,0.942,1,1
COc1ccc(C(=O)CSc2nnc(-c3cccc(Br)c3)o2)cc1,1.04,1,1
Clc1ccccc1CSc1nnc(-c2ccncc2)o1,0.974,1,1
O=C(CSc1nnc(-c2ccccc2)o1)NCc1ccccc1,0.948,1,1
COc1ccc(-c2noc(-c3ccc(C)c(Cl)c3)n2)cc1,0.986,1,1
Cc1ccc(OC(C)c2nc(-c3ccncc3)no2)cc1C (centres undefined),0.995,1,1

SMILES,proportion of mobile M. hapla J2 [1],proportion of mobile C. elegans dauer larvae [2],proportion of mobile D. dipsaci [3]
COc1ccccc1-c1nnc(SCC(=O)Nc2ccccc2Cl)o1,0.973,1,1
COc1cccc(NC(=O)CSc2nnc(-c3ccc(Br)cc3)o2)c1,0.966,1,1
CCOc1ccc(-c2nc(-c3cccnc3)no2)cc1OCC,0.906,1,1
Brc1ccc(-c2noc(CSc3ccccc3)n2)cc1,1.09,1,1
Clc1ccc(-c2noc(COc3ccc4c(c3)OCO4)n2)cc1,0.899,1,1
COc1ccc(-c2noc(COc3ccccc3Cl)n2)cc1,1.04,1,1
CCOC(=O)c1ccc(NC(=O)c2ccccc2-c2nc(-c3cccc(C)c3)no2)cc1,0.777,1,1
Brc1ccc(CSc2nnc(-c3cccnc3)o2)cc1,0.911,1,1
COc1cccc(-c2noc(COc3cc(C)cc(C)c3)n2)c1,1.02,1,1
CC(=O)c1cccc(NC(=O)CSc2nnc(-c3ccccc3)o2)c1,0.937,1,1
COc1nc2ccc(C)cc2cc1-c1noc(-c2cccnc2)n1,0.972,1,1
Cc1ccc(C(=O)Nc2ccccc2-c2nc(-c3cccnc3)no2)cc1C,0.962,1,1
COc1cccc(-c2noc(-c3ccccc3C)n2)c1,1.06,1,1
O=C(CSc1nnc(-c2ccc(Cl)cc2Cl)o1)N1CCCCC1,0.934,1,1
COc1ccc(-c2noc(-c3ccccc3C)n2)cc1,0.898,0.533 (active),1
O=C(CSc1nnc(-c2ccc(Cl)cc2)o1)NC1CCCCC1,0.918,1,1
Cn1c(SCc2cccc(F)c2)nnc1-c1ccco1,0.929,1,1
Brc1ccc(OCc2nc(-c3ccncc3)no2)cc1,0.995,1,1
O=C(CSc1nnc(-c2ccncc2)o1)Nc1cc(Cl)cc(Cl)c1,0.948,1,0.955
Cc1ccc(-c2nnc(SCC(=O)Nc3nccs3)o2)cc1,1.04,1,1
Cc1ccc(OC(C)c2nc(-c3cccnc3)no2)cc1 (centres undefined),1.03,1,1
COc1cccc(-c2noc(COc3ccc(C)cc3C)n2)c1,0.941,1,1
c1ccc(-c2nc(C3CCCCC3)no2)cc1,0.956,1,1
Cc1cc(Br)ccc1OCc1nc(-c2cccnc2)no1,1.05,1,1
CCOc1ccccc1-c1nc(-c2ccc(Br)cc2)no1,0.916,1,1

SMILES,proportion of mobile M. hapla J2 [1],proportion of mobile C. elegans dauer larvae [2],proportion of mobile D. dipsaci [3]
CC(C)c1ccc(NC(=O)CSc2nnc(-c3ccc(Br)cc3)o2)cc1,1.03,1,1
c1ccc(-c2nnc(SCc3cccnc3)o2)cc1,0.92,1,0.75 (active)
CCOc1cc(-c2nc(-c3ccc(C)nc3OC)no2)cc(OCC)c1OCC,0.628 (active),1,1
COc1ccccc1-c1nc(-c2ccccc2Cl)no1,0.899,1,1
Cc1ccccc1-c1nc(-c2cccc(NC(=O)c3cccs3)c2)no1,0.959,1,1
Cc1ccc(NC(=O)CSc2nnc(-c3ccccc3)o2)cc1C,0.983,1,1
COc1ccccc1-c1nnc(SCC(=O)Nc2ccc(Br)cn2)o1,0.908,1,1
CCCC(=O)Nc1ccccc1-c1nc(-c2ccccn2)no1,0.965,1,1
Clc1cccc(-c2nc(-c3ccc4c(c3)OCO4)no2)c1,0.943,1,1
Cc1cc(OCc2nc(-c3cccnc3)no2)c(C)cc1Br,0.771,1,1
Cc1ccc(-c2noc(COc3ccc(Cl)cc3)n2)cc1,1.02,1,1
Cc1ccc(-c2nnc(SCC(=O)Nc3cc(C)ccc3C)o2)cc1,0.982,1,1
COc1cccc(-c2noc(COc3cccc(C)c3C)n2)c1,1.04,1,1
Cc1ccc(-c2noc(COc3ccc(Cl)c(C)c3)n2)cc1,0.905,1,1
Clc1ccc(CSc2nnc(-c3ccccn3)o2)cc1,0.835,1,1
Brc1ccc(-c2noc(-c3ccc4c(c3)OCO4)n2)cc1,1.03,1,1
COC(=O)CSc1nnc(-c2ccc(C(C)(C)C)cc2)o1,0.976,1,1
CC(C)(C)c1ccc(OCc2nc(-c3ccccc3)no2)cc1,0.987,1,1
Cc1cc(OCc2nc(-c3ccncc3)no2)c(C)c(C)c1Br,1.06,1,1
Cc1ccc(-c2noc(COc3ccc(Br)cc3)n2)cc1,1,1,1
Cc1ccc(-c2nc(C3CCCCC3)no2)cc1,1.01,1,1
O=C(CSc1nnc(-c2cccc(Cl)c2)o1)N1CCCCC1,1,1,1
COc1ccc(-c2nnc(SCC(=O)c3ccc(C)o3)o2)cc1,1,1,1
